The list is not random: actives were taken first. Their share in the collection is about 4.3%.
SMARCA2 act = SMARCA2 (BRM) function activators, primary screen, cell-based, luminescence, high throughput | activation, % at 9.1 µM | 370,000 tested, 1% active | AID 652017, 2013 | MG213 cells, MMTV-luciferase reporter, dexamethasone, overnight; in the data active = activation above about 7.8%
FGF22 binding = binders of human FGF22 protein, primary screen, FGF22 synaptogenesis inhibitor project, biophysical, thermal shift, single point; Fibroblast growth factor 22 (Homo sapiens), Q9HCT0; recombinant FGF22 thermal shift, SYPRO orange fluorescence; percent of sucrose octasulfate shift, DMSO zero; activity (Tm shift, normalised), % at 9.99 µM; 340,000 tested, 1.5% active; AID 651658, 2012;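 active = mean Tm shift, scaled 0 neutral to 100 positive control, at about 1.3% or above, every replicate too, limit read from the data; inconclusive = no clear call, values can overlap the other calls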
MITF act = activators of MITF-driven TRPM1 promoter reporter, primary screen, cell-based, SK-MEL-5, luciferase, single point | SK-MEL-5 TRPM1-promoter luciferase, 24 h; % of positive control, neutral wells = 0 | activation, % at 12.5 µM | 300,000 tested, 0.75% active;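 active = mean activation of at least 80% with every replicate also reaching 80%; inconclusive = mean reaches 80% but some replicate falls short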
esBAF inh = Bmi1 luciferase reporter increase in mESCs, primary screen, esBAF inhibitor project, mouse ES cells, Bmi1 luciferase knock-in, single point; 24 h; 100% = twice the neutral-well signal; reporter increase, % at 12.5 µM; 350,000 tested, 2% active; AID 602393, 2012; in the data active = activation above about 40%; inconclusive = no clear call, values can overlap the other calls;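 note: a rise in the Bmi1 reporter signal indicates esBAF inhibition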
Wnt bcat act = Wnt/beta-catenin pathway activators, primary screen, cell-based, plate reader, single point. Wnt/beta-catenin reporter cell assay, activator. activation, % at 9.35 µM. 300,000 tested, 1.2% active. AID 743398, 2014; in the data active = activation above about 30%, passing the limit was not always enough; inconclusive = no clear call, values can overlap the other calls
AF4-AF9 inh = inhibitors of AF4 peptide binding to AF9, primary screen, biochemical, AlphaScreen, biotin-AF4 peptide, FLAG-AF9, single point. Protein AF-9 (Homo sapiens), P42568. inhibition, % at 10 µM. 350,000 tested, 0.47% active. AID 651704, 2012;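 active = every replicate reaching a set inhibition limit, whatever the replicate mean, cut at about 25% in these data; inconclusive = mean inhibition reaches that limit but some replicates miss it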
Target sequence (P42568 whole entry, looked up): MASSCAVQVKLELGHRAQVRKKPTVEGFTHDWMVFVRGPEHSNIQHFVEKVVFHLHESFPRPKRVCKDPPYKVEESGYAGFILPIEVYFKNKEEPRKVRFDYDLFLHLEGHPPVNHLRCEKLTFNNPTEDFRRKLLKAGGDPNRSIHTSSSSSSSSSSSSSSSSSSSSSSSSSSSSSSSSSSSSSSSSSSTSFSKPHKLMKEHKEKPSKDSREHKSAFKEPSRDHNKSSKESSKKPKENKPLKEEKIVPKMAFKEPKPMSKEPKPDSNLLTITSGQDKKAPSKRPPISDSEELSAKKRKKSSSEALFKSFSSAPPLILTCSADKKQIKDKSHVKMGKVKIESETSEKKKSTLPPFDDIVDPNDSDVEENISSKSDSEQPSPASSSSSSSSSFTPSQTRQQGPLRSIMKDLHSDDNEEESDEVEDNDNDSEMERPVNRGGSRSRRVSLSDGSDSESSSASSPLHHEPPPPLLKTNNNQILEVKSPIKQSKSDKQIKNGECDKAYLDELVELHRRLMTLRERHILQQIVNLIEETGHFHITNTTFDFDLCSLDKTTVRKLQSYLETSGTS
SMARCA2 conf = SMARCA2 (BRM) function activators, confirmation, cell-based, luminescence, triplicate; shares compounds with SMARCA2 act; MG213 cells, MMTV-luciferase with dexamethasone, overnight; MG213 cells expressing E1A, Rb sequestered; DMSO wells 0%, reference activator 100%; activation, % at 9.1 µM; 3,500 tested, 30% active; AID 652260, 2013;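 active = activation above its plate's cutoff, the mean activation of tested wells plus 3 SD, cut at about 7.9% in these data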
GAL4-VP16 Luc = GAL4-VP16 luciferase reporter activation, counter-screen for SMARCA2 (BRM) activator project, cell-based, pG5luc, luminescence, high throughput; activation, % at 9.1 µM; 3,500 tested, 41% active; shares compounds with SMARCA2 act; HEK293 GAL4-VP16 pG5luc reporter; scaled: DMSO wells 0%, SAHA wells 100%;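 active = activation above the solvent-only control well mean plus 3 SD, averaged across control plates, cut at about 5.2% in these data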
Numbers stand for hits; n = inactive; u = inconclusive; x = no result shown.

SMILES | SMARCA2 act | FGF22 binding | MITF act | esBAF inh | Wnt bcat act | AF4-AF9 inh | SMARCA2 conf | GAL4-VP16 Luc
CCC(=O)NC[C@@H]1[C@@H](c2ccc(-c3cccc(F)c3)cc2)[C@@H](CO)N1C(=O)CC | x | n | x | n | x | n | x | x
CC(C)NC(=O)N(C)C[C@H]1OCCCC[C@@H](C)Oc2ccc(NS(=O)(=O)c3cn(C)cn3)cc2C(=O)N([C@@H](C)CO)C[C@@H]1C | x | n | x | n | x | n | x | x
O=C(NC(=S)Nc1ccccn1)c1ccco1 | 8.8 | x | n | x | n | x | 12.4 | 8.6
Cc1ccc(CNC(=O)CCC(=O)c2cccs2)cc1 | n | x | n | n | x | x | x | x
N#CC1(c2ccc(NC(=O)c3ccccc3F)cc2)CCCC1 | 9.5 | x | n | x | x | x | 9.3 | 8.6
COC(=O)c1cnn2c3c(c(C)nc12)CCCC3 | 10.5 | x | n | x | x | x | n | n
Cc1ccc(S(=O)(=O)Nc2ccc3c(c2)C(=O)N([C@H](C)CO)C[C@H](C)[C@@H](CN(C)C(=O)Nc2c(C)noc2C)OCCCC[C@H](C)O3)cc1 | x | n | x | n | x | n | x | x
COc1ccc(S(=O)(=O)N2CCCC2)cc1NC(=O)c1ccccc1 | 8.1 | n | n | n | n | n | n | n
COc1ccc(/C=C/C(=O)c2ccc(OC)cc2OC)c(OC)c1 | n | n | n | n | n | n | x | x
Cc1ccc(-c2nnc(-c3ccccc3Br)o2)cc1 | n | n | x | n | n | n | x | x
O=C(C[C@H]1CC[C@H]2[C@@H](COC[C@@H](O)CN2S(=O)(=O)c2cccc(Cl)c2)O1)NCCCN1CCOCC1 | x | n | x | n | x | x | x | x
O=C1C(C=NCCCN2CCCC2=O)=C(O)c2ccccc21 | 8.5 | x | n | n | x | x | n | 5.7
COc1ccc(OC)c2sc(N(CCN(C)C)C(=O)/C=C/c3cccs3)nc12 | 15 | n | n | n | n | n | 17 | n
CC(=O)c1sc(NC(=O)C(C)(C)C)nc1C | n | x | n | x | x | x | x | x
Cc1ccc(NNC(=O)c2c(F)cccc2Cl)cc1C | 8.1 | n | x | x | n | n | n | n
COc1ccc(CNC(=O)c2c(C)nc3ccccn23)cc1 | n | x | n | n | n | x | x | x
Cc1ccc2nc(-c3cccc(Br)c3)c(Cc3ccccc3)n2c1 | 10 | n | x | n | n | n | n | n
CC(C)C#Cc1cnc2c(c1)C(=O)N([C@H](C)CO)C[C@@H](C)[C@H](CN(C)C(=O)c1cccc(F)c1)O2 | x | n | x | n | x | n | x | x
O=C(Nc1nc2ccccc2s1)c1cccc(N2C(=O)CCC2=O)c1 | n | n | n | u | n | n | x | x
COc1ccc(-c2nnc(-c3ccc(N(C)C)cc3)o2)cc1 | 16 | x | n | n | x | x | 12 | n
COc1cc2c(cc1OC)C(c1cc3ccc(C)cc3[nH]c1=O)N(C(=O)c1ccco1)CC2 (stereo not drawn) | 11 | n | n | n | n | n | n | n
COc1ccc(-c2ccc(-c3noc(-c4ccccc4)n3)c(OC)n2)cc1 | 11.8 | n | n | n | n | n | n | n
Cc1noc(C)c1NC(=O)Nc1ccc2c(c1)C(=O)N([C@H](C)CO)C[C@@H](C)[C@@H](CN(C)S(=O)(=O)c1cccs1)O2 | x | n | x | n | x | n | x | x
c1ccc2c(c1)CCN(C1=Nc3cccc4cccc1c34)C2 | 12 | 43 | n | x | n | u | n | n
Cc1ccc(C(=O)Cc2nc3ccccc3[nH]2)cc1 | n | n | n | n | n | n | x | x
SMILES | SMARCA2 act | FGF22 binding | MITF act | esBAF inh | Wnt bcat act | AF4-AF9 inh | SMARCA2 conf | GAL4-VP16 Luc
CCOC(=O)CSc1nc(C)c(C(C)=O)cc1C#N | 8.2 | x | x | n | n | x | n | n
Cn1c(SCc2cccc(F)c2)nnc1-c1ccccn1 | 9.9 | x | n | n | x | x | n | 6.3
CCOc1ccc(NC(=O)C2Cc3ccccc3CN2S(=O)(=O)CC)cc1 (stereo not drawn) | 10 | n | n | n | n | n | n | n
Cc1nc2nc(-c3cccs3)cn2nc1C | 10.4 | x | x | x | 46.7 | x | 11.3 | 12.8
CCOCCCNc1ccc(-c2ccccc2)nn1 | 11.8 | n | n | n | n | n | 10.4 | 6.1
COC(=O)NNC(=O)c1ccc(Cl)cc1Cl | n | n | n | x | n | n | x | x
COc1ccc(-n2nc3cc(C)c(N)c(Br)c3n2)cc1 | 8.4 | x | x | n | n | x | 10.6 | 11.1
O=C(OCCCN1CCC2(CCC(c3ccccc3)CC2)C1=O)c1ccccc1 (stereo not drawn) | n | x | x | x | x | x | x | x
O=C(NCCc1ccc(Cl)cc1)c1nnc(Cc2ccc(Cl)cc2)o1 | n | n | n | n | n | n | x | x
CCOC(=O)C1=C(C)N(C)C(=S)NC1c1ccc(Cl)cc1 (stereo not drawn) | n | n | n | x | n | n | x | x
C[C@@H]1CN([C@H](C)CO)C(=O)c2cc(NC(=O)Nc3ccccc3)ccc2O[C@@H](C)CCCCO[C@@H]1CN(C)C | x | n | x | n | x | n | x | x
CCOC(=O)C(=Cc1ccc(-c2ccsc2C(=O)OC)o1)C(=O)OCC | n | x | x | n | n | x | x | x
Cc1ccc(C(=O)Nc2ccncc2)cc1S(=O)(=O)N1CCOCC1 | n | n | n | n | n | n | x | x
O=C(N/N=C/c1c[nH]c2ccccc12)C1CC1(c1ccccc1)c1ccccc1 (stereo not drawn) | n | x | n | x | n | x | x | x
O=[N+]([O-])c1cccc(-c2ccc(/C=N/Nc3nc(N4CCCCC4)nc(N4CCCCC4)n3)o2)c1 | 8.9 | n | n | x | n | n | n | n
O=c1[nH]c2ccccc2c2nc3ccccn3c12 | 12.0 | x | x | 49.5 | n | x | 16.3 | 7.1
CC(=O)Nc1ccc(C(=O)OCCCOC(=O)c2ccc(NC(C)=O)cc2)cc1 | n | n | n | n | n | n | x | x
CCOc1cccc(C=Nc2cc(C)cc(C)c2O)c1O | 11.6 | n | n | n | n | n | n | n
CC(C)C(=O)Nc1cccc(NC(=O)c2ccc(Cl)cc2Cl)c1 | 8.5 | x | n | x | n | x | n | n
CCOC(=O)COc1ccccc1C1Nc2ccccc2C(=O)N1c1cccc(Cl)c1 (stereo not drawn) | 8.2 | n | u | x | n | n | n | 6.0

Bioassay records (PubChem BioAssay)
